# Reference: the supplement of paper PMC10037445
# The full ranking holds about 2,900 compounds; the median of “NF-kB SEAP reporter activity, fold change vs agonist alone” is about 0.99, and the highest 2% start at about 2.6. This is one part of a sample in which the highest values are shown more often than they occur.
# Assays:
# RAW-Dual [1] = test: NF-kB SEAP reporter activity, fold change vs agonist alone; cytotoxicity flag (confluency mask): not cytotoxic; higher = enhanced NF-kB activity
# Method in brief: (§1)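 Library stock was pin-tooled at 50 nL into 384-well plates of RAW-Dual macrophages (50,000 cells/well, DMEM), followed 1 h later by a PRR agonist, and the cells were kept at 37 °C, 5% CO2. Supernatant collected after 20 hours was read for IRF by QuantiLuc luminescence and for NF-κB by QuantiBlue absorbance at 620 nm. Reporter activity is fold change over agonist-alone wells, and a well counted as cytotoxic when its IncuCyte confluency was below 70% of agonist controls in both mask sets.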
# RAW-Dual [2] = test: NF-kB SEAP reporter activity, fold change vs agonist alone; higher = enhanced NF-kB activity; details: library stock concentration (final ~1000-fold dilution): 10 mM
# Method in brief: as §1
# RAW-Dual [3] = test: NF-kB SEAP reporter activity, fold change vs agonist alone; cytotoxicity flag (confluency mask): cytotoxic (confluency <70% of control); higher = enhanced NF-kB activity
# Method in brief: as §1
# [4] = agonist: ODN 1826 (TLR9) 0.5 ug/mL
# [5] = agonist: Pam2CSK4 (TLR2/6) 0.1 ug/mL
# [6] = agonist: Pam3CSK4 (TLR2/1) 0.1 ug/mL
# [7] = cytotoxicity flag (confluency mask): not cytotoxic, agonist: Imiquimod (TLR7) […]
# [8] = cytotoxicity flag (confluency mask): not cytotoxic, agonist: MPLA (TLR4) […]
smiles,measurement,setting,value
CC(NCc1ccc(OCc2cccc(F)c2)cc1)C(N)=O.CS(=O)(=O)O (configuration not stated) (library stock concentration (final ~1000-fold dilution): 10 mM),NF-kB SEAP reporter activity,RAW-Dual [1]; agonist: LPS (TLR4) 0.1 ug/mL,1.08
same,NF-kB SEAP reporter activity,RAW-Dual [1]; [4],1.17
same,NF-kB SEAP reporter activity,RAW-Dual [1]; [5],0.813
same,NF-kB SEAP reporter activity,RAW-Dual [1]; [6],1.1
CC(NCc1ccc(OCc2cccc(F)c2)cc1)C(N)=O.CS(=O)(=O)O (configuration not stated),NF-kB SEAP reporter activity,RAW-Dual [2]; [7],1.73
same,NF-kB SEAP reporter activity,RAW-Dual [2]; [8],1.07
CCc1cnn2c(NCc3ccc[n+]([O-])c3)cc(N3CCCCC3CCO)nc12 (configuration not stated) (library stock concentration (final ~1000-fold dilution): 10 mM),NF-kB SEAP reporter activity,RAW-Dual [3]; agonist: LPS (TLR4) 0.1 ug/mL,0.193
same,NF-kB SEAP reporter activity,RAW-Dual [3]; [4],0.198
same,NF-kB SEAP reporter activity,RAW-Dual [3]; [5],0.0843
same,NF-kB SEAP reporter activity,RAW-Dual [3]; [6],0.182
CCc1cnn2c(NCc3ccc[n+]([O-])c3)cc(N3CCCCC3CCO)nc12 (configuration not stated),NF-kB SEAP reporter activity,"RAW-Dual [2]; cytotoxicity flag (confluency mask): cytotoxic (confluency <70% of control), agonist: Imiquimod (TLR7) […]",0.308
same,NF-kB SEAP reporter activity,"RAW-Dual [2]; cytotoxicity flag (confluency mask): cytotoxic (confluency <70% of control), agonist: MPLA (TLR4) […]",0.225
Cc1cn(-c2cc(NC(=O)c3ccc(C)c(Nc4nccc(-c5cccnc5)n4)c3)cc(C(F)(F)F)c2)cn1.Cl (library stock concentration (final ~1000-fold dilution): 10 mM),NF-kB SEAP reporter activity,RAW-Dual [1]; agonist: LPS (TLR4) 0.1 ug/mL,2.23
same,NF-kB SEAP reporter activity,RAW-Dual [1]; [4],1.41
same,NF-kB SEAP reporter activity,RAW-Dual [1]; [5],0.403
same,NF-kB SEAP reporter activity,RAW-Dual [1]; [6],0.466
Cc1cn(-c2cc(NC(=O)c3ccc(C)c(Nc4nccc(-c5cccnc5)n4)c3)cc(C(F)(F)F)c2)cn1.Cl,NF-kB SEAP reporter activity,RAW-Dual [2]; [8],2.49
Nc1nc(NC2CC2)c2ncn(C3C=CC(CO)C3)c2n1 (configuration not stated) (library stock concentration (final ~1000-fold dilution): 10 mM),NF-kB SEAP reporter activity,RAW-Dual [1]; agonist: LPS (TLR4) 0.1 ug/mL,1.05
same,NF-kB SEAP reporter activity,RAW-Dual [1]; [4],1.07
same,NF-kB SEAP reporter activity,RAW-Dual [1]; [5],1.35
same,NF-kB SEAP reporter activity,RAW-Dual [1]; [6],1.07
Nc1nc(NC2CC2)c2ncn(C3C=CC(CO)C3)c2n1 (configuration not stated),NF-kB SEAP reporter activity,RAW-Dual [2]; [8],1.16
CCN(CC)C(=O)C1(c2ccccc2)CC1CN.Cl (configuration not stated) (library stock concentration (final ~1000-fold dilution): 10 mM),NF-kB SEAP reporter activity,RAW-Dual [1]; agonist: LPS (TLR4) 0.1 ug/mL,0.999
same,NF-kB SEAP reporter activity,RAW-Dual [1]; [4],0.858
same,NF-kB SEAP reporter activity,RAW-Dual [1]; [5],0.856
same,NF-kB SEAP reporter activity,RAW-Dual [1]; [6],1.18
CCN(CC)C(=O)C1(c2ccccc2)CC1CN.Cl (configuration not stated),NF-kB SEAP reporter activity,RAW-Dual [2]; [7],1.02
same,NF-kB SEAP reporter activity,RAW-Dual [2]; [8],1.1
CC(=O)O.NCc1ccc(S(N)(=O)=O)cc1,NF-kB SEAP reporter activity,RAW-Dual [2]; [7],1.17
same,NF-kB SEAP reporter activity,RAW-Dual [2]; [8],1.03
CC(=O)O.NCc1ccc(S(N)(=O)=O)cc1 (library stock concentration (final ~1000-fold dilution): 10 mM),NF-kB SEAP reporter activity,RAW-Dual [1]; agonist: LPS (TLR4) 0.1 ug/mL,1.04
same,NF-kB SEAP reporter activity,RAW-Dual [1]; [4],1.01
same,NF-kB SEAP reporter activity,RAW-Dual [1]; [5],0.927
same,NF-kB SEAP reporter activity,RAW-Dual [1]; [6],1.23
CC1(C)CC(=O)c2c(C(F)(F)F)nn(-c3ccc(C(N)=O)c(NC4CCC(OC(=O)CN)CC4)c3)c2C1 (configuration not stated),NF-kB SEAP reporter activity,RAW-Dual [2]; [7],0.916
same,NF-kB SEAP reporter activity,RAW-Dual [2]; [8],0.907
CC1(C)CC(=O)c2c(C(F)(F)F)nn(-c3ccc(C(N)=O)c(NC4CCC(OC(=O)CN)CC4)c3)c2C1 (configuration not stated) (library stock concentration (final ~1000-fold dilution): 10 mM),NF-kB SEAP reporter activity,RAW-Dual [1]; agonist: LPS (TLR4) 0.1 ug/mL,0.226
same,NF-kB SEAP reporter activity,RAW-Dual [1]; [4],0.929
same,NF-kB SEAP reporter activity,RAW-Dual [1]; [5],0.113
same,NF-kB SEAP reporter activity,RAW-Dual [1]; [6],0.234
CC#CC(=O)N1CCC(n2c(=O)n(-c3ccc(Oc4ccccc4)cc3)c3c(N)ncnc32)C1.Cl (configuration not stated),NF-kB SEAP reporter activity,RAW-Dual [2]; [7],0.734
same,NF-kB SEAP reporter activity,RAW-Dual [2]; [8],0.814
CC#CC(=O)N1CCC(n2c(=O)n(-c3ccc(Oc4ccccc4)cc3)c3c(N)ncnc32)C1.Cl (configuration not stated) (library stock concentration (final ~1000-fold dilution): 10 mM),NF-kB SEAP reporter activity,RAW-Dual [1]; agonist: LPS (TLR4) 0.1 ug/mL,0.647
same,NF-kB SEAP reporter activity,RAW-Dual [1]; [4],0.662
same,NF-kB SEAP reporter activity,RAW-Dual [1]; [5],0.378
same,NF-kB SEAP reporter activity,RAW-Dual [1]; [6],0.517
CCOC(=O)C=P(c1ccccc1)(c1ccccc1)c1ccccc1,NF-kB SEAP reporter activity,RAW-Dual [2]; [7],0.715
same,NF-kB SEAP reporter activity,RAW-Dual [2]; [8],1.05
CCOC(=O)C=P(c1ccccc1)(c1ccccc1)c1ccccc1 (library stock concentration (final ~1000-fold dilution): 10 mM),NF-kB SEAP reporter activity,RAW-Dual [1]; agonist: LPS (TLR4) 0.1 ug/mL,0.964
same,NF-kB SEAP reporter activity,RAW-Dual [1]; [4],0.875
same,NF-kB SEAP reporter activity,RAW-Dual [1]; [5],0.894
same,NF-kB SEAP reporter activity,RAW-Dual [1]; [6],0.912
